The values below come from the supplement of paper PMC13380429.

Assay [1] deals with Vero E6 infected with SARS-CoV-2. Put plainly: morphology score (similarity to uninfected cells); higher = more like uninfected cells. Conditions: 24 h.
Assay [2] shares this test system. The assay is described as follows: SARS-CoV-2 infection rate relative to infected DMSO; higher = more infection, active = 60 or less. The following applies: 24 h.

In turn, `CCn1nc(C)c2c1C(c1ccccc1)=NCC(=O)N2` [ripazepam] (10 µM) had a morphology score in assay [1] of 0.0297. In addition, the SARS-CoV-2 infection rate in assay [2] was 109% (inactive).
For `CCc1ccccc1OC[C@@H](O)CN[C@H]1CCCc2ccccc21` (10 µM) the same measures were 0.0335 and 93% (inactive).
The matching figures for `O=C(NCC1CCOCC1)c1cnc(Nc2ccc(Cl)cc2Cl)nc1C(F)(F)F` (10 µM): 0.326 and 96% (inactive).
For `Clc1cccc2c1CN(C1=NCCN1)C2` (10 µM) the same measures were 0.132 and 93.5% (inactive).
`C[C@@H]([C@H](O)c1ccc(O)cc1)N1CCC(Cc2ccccc2)CC1` (racemic) [ifenprodil] (10 µM): the morphology score in assay [1] came to 0.0632. For the same molecule, the SARS-CoV-2 infection rate in assay [2] was 100% (inactive).
The matching figures for `O=C1Nc2cc(Cl)c(Cl)cc2N2CCNC[C@H]12` (10 µM): 0.179 and 108% (inactive).
For `CN1CCCN(C(c2ccccc2)c2ccc(Cl)cc2)CC1` (configuration not stated) [homochlorcyclizine] (10 µM) the same measures were 0.29 and 59.5% (active).
For `OCCNC1CCCc2c1[nH]c1ccc(-c3ccccc3)cc21` (configuration not stated) [casin] (0.833333 µM) the same measures were 0.105 and 102% (inactive).
Consider `Nc1ccc(O)c(C(=O)O)c1` [mesalazine] (10 µM), for which, in assay [1], the morphology score was found to be 0.0799. In addition, the SARS-CoV-2 infection rate in assay [2] was 93.5% (inactive).
For `C[N+](C)(C)CCOP(=O)(O)OC[C@H](O)CO` [choline-alfoscerate] (10 µM) the same measures were 0.0475 and 114% (inactive).
The matching figures for `C[C@@H](NC(=O)c1ncnc(N)c1Cl)c1ncc(C(=O)Nc2cc(C(F)(F)F)c(Cl)cn2)s1` (10 µM): -0.0506 and 108% (inactive).
For `C[C@H](Nc1cc(NS(=O)(=O)N2CCC2)nc(SCc2cccc(F)c2F)n1)[C@@H](O)CO` (10 µM) the same measures were 0.112 and 99% (inactive).
On to `C[n+]1cccc(C(=O)[O-])c1` [trigonelline] (0.833333 µM), for which, in assay [1], the morphology score amounted to 0.0676. Further, in assay [2], the SARS-CoV-2 infection rate is 108% (inactive).
For `C[N+](C)(C)CCCCCCCCCC[N+](C)(C)C` [decamethonium] (10 µM) the same measures were 0.0864 and 108% (inactive).
For `COc1ccc(Cc2cnc(N)nc2N)cc1OC` [diaveridine] (10 µM) the same measures were 0.191 and 101% (inactive).
For `NCCNCCNCCN` [trientine] (10 µM) the same measures were -0.00487 and 106% (inactive).
Consider `CN(CCc1ccc(Cl)c(Cl)c1)CCN1CCCC1` (10 µM), for which the morphology score in assay [1] was found to be 0.355. The SARS-CoV-2 infection rate in assay [2] is 74.5% (inactive).
For `COc1ccc(NS(=O)(=O)c2ccc(I)cc2)cc1N1CCN(C)CC1` (10 µM), in assay [1], the morphology score came to 0.195. Also, the SARS-CoV-2 infection rate in assay [2] is 98.5% (inactive).
The matching figures for `N[C@@H](CSCCCO)C(=O)O` [fudosteine] (10 µM): 0.0399 and 104% (inactive).
The matching figures for `O=C(O)Cn1c2c(c3cc(F)ccc31)CN(C(=O)c1cccc3ccccc13)CC2` [setipiprant] (10 µM): -0.161 and 108% (inactive).
The matching figures for `C[C@@H](c1ncncc1F)[C@](O)(Cn1cncn1)c1ccc(F)cc1F` [voriconazole] (10 µM): 0.0199 and 101% (inactive).
For `N=C(NCc1ccc(Cl)cc1)SCCCc1c[nH]cn1` [clobenpropit] (10 µM), in assay [1], the morphology score amounted to 0.14. The SARS-CoV-2 infection rate in assay [2] was 104% (inactive).
For `COc1cc(C(C)=O)ccc1O` [apocynin] (10 µM) the same measures were 0.331 and 97% (inactive).
The matching figures for `CCCCCCCCCCCCCCCC[N+](C)(C)C` [cetrimonium] (0.833333 µM): -0.199 and 114% (inactive).
For `CC1/C=C/C=C/C=C/C=C/C=C/C=C/C=C/C(OC2O[C@H](C)[C@@H](O)[C@H](N)[C@@H]2O)CC(O)C(C(=O)O)C(O)CC(=O)CC(O)CC(O)CC(O)CC(=O)CCCC(=O)CC(=O)OC1C(C)CC(C)C(O)CC(=O)c1ccc(N)cc1` (some centres not stated) [candicidin] (0.833333 µM), the morphology score in assay [1] stood at 0.198. Besides, the SARS-CoV-2 infection rate in assay [2] was 100% (inactive).
For `COc1cccc(/C=N/N=C/c2cccc(OC)c2)c1` (10 µM) the same measures were 0.132 and 92% (inactive).
The matching figures for `NC(=O)CC[C@H](N)C(=O)O` [L-glutamine] (10 µM): 0.278 and 94% (inactive).
In assay [1], `O=C(O)C[CH2][Ge](=[O])[O][Ge](=[O])[CH2]CC(=O)O` [propagermanium] (10 µM) came in with a morphology score of 0.128. For the same molecule, the SARS-CoV-2 infection rate in assay [2] was 94% (inactive).
For `Oc1ccc(Cl)c2c1CCC2` [chlorindanol] (10 µM) the same measures were 0.109 and 102% (inactive).
For `CC1(C)S[C@@H]2[C@H](NC(=O)[C@H](NC(=O)N3CCNC3=O)c3ccccc3)C(=O)N2[C@H]1C(=O)O` [azlocillin] (10 µM) the same measures were -0.0252 and 104% (inactive).
For `Nc1nc(=O)n([C@@H]2O[C@H](CO)[C@@H](O)[C@@H]2F)cc1I` [fiacitabine] (10 µM) the same measures were -0.0647 and 111% (inactive).
The molecule `Cn1cc(C[C@@H](N)C(=O)O)c2ccccc21` [indoximod] (10 µM) yielded a morphology score in assay [1] of 0.183. In addition, the SARS-CoV-2 infection rate in assay [2] was 110% (inactive).
For `CC[C@]12CCCN3CCc4c(n(c5ccccc45)[C@@](O)(C(=O)OC)C1)[C@@H]32` [vincamine] (10 µM) the same measures were 0.0512 and 99% (inactive).
For `COC(=O)N/N=C/c1c[n+]([O-])c2ccccc2[n+]1[O-]` [carbadox] (10 µM) the same measures were 0.227 and 85% (inactive).
The matching figures for `O=C(O)[C@@H](S)[C@@H](S)C(=O)O` [dimercaptosuccinic-acid] (10 µM): 0.102 and 100% (inactive).
`COc1cccc([C@@H](C)NCCCc2ccccc2Cl)c1` [tecalcet] (10 µM): in assay [1], the morphology score came out at 0.534. Also, the SARS-CoV-2 infection rate in assay [2] was 50.5% (active).
The matching figures for `COC(=O)N1CCN(Cc2cccc(NC(=O)Nc3ccc(C)nc3)c2F)CC1` [omecamtiv-mecarbil] (10 µM): 0.272 and 99% (inactive).
Take `c1ccc(Oc2nc(NC3CCCCC3)c3[nH]cnc3n2)cc1` (0.833333 µM): the morphology score in assay [1] came to 0.191. Further, the SARS-CoV-2 infection rate in assay [2] is 104% (inactive).
The matching figures for `N=C(N)NCCC[C@H](NC(=O)c1sccc1NS(=O)(=O)c1cccc2nsnc12)C(=O)O` (10 µM): 0.0108 and 108% (inactive).
For `CS(=O)(=O)OCCCCOS(C)(=O)=O` [busulfan] (10 µM) the same measures were -0.026 and 102% (inactive).
The matching figures for `CC1CCN(C(c2ccc(F)cc2)c2ccc(C(C)C(=O)O)cc2-c2ccc(C(F)(F)F)cc2)CC1` (configuration not stated) (10 µM): 0.0608 and 106% (inactive).
In assay [1], `Cc1ccc(OC[C@@H](O)[C@H](C)NC(C)C)c2c1CCC2` (racemic) (10 µM) registered a morphology score of -0.0205. Besides, in assay [2], the SARS-CoV-2 infection rate is 110% (inactive).
For `CCn1c2ccccc2c2cc(CNCc3ccccc3OC)ccc21` (10 µM) the same measures were 0.26 and 87% (inactive).
In assay [1], `CN[C@@H](C)[C@H]1[C@H](O)C[C@@]2(C)[C@@H]3CC[C@H]4C(C)(C)[C@@H](NC)CC[C@@]45C[C@@]35CC[C@]12C` [cyclovirobuxin-D] (10 µM) came in with a morphology score of 0.331. The SARS-CoV-2 infection rate in assay [2] is 97% (inactive).
`[O-][S+](c1ccccc1)c1ccc2nnnn2n1` (configuration not stated) (0.833333 µM) displayed a morphology score in assay [1] of 0.19. Also, in assay [2], the SARS-CoV-2 infection rate was 85.5% (inactive).
The matching figures for `O=P(O)(NCCCl)NCCCl` [palifosfamide] (10 µM): -0.0297 and 107% (inactive).
The matching figures for `CCOc1nc2c(N)ncnc2n1CC` (10 µM): 0.236 and 88% (inactive).
In assay [1], `C[C@]12C=CC(=O)C=C1CC[C@@H]1[C@@H]2[C@@H](O)C[C@@]2(C)[C@H]1CC[C@]2(O)C(=O)COC(=O)CCC(=O)O` [prednisolone-hemisuccinate] (10 µM) showed a morphology score of 0.166. For the same molecule, in assay [2], the SARS-CoV-2 infection rate was 94% (inactive).
The matching figures for `CCN1CCC[C@H]1CNC(=O)c1c(OC)ccc(Br)c1OC` [remoxipride] (10 µM): 0.159 and 98.5% (inactive).
The matching figures for `C/C(=N\c1ccccc1N)c1c(C)cc(=O)n(O)c1O` (10 µM): -0.169 and 107% (inactive).
For the molecule `CC(C)C(=O)c1c(C(C)C)nn2ccccc12` [ibudilast] (10 µM), the morphology score in assay [1] was determined as 0.0924. Further, the SARS-CoV-2 infection rate in assay [2] was 97% (inactive).
The matching figures for `CCN(CC)C(=O)N[C@H]1C[C@@H]2c3cccc4[nH]cc(c34)C[C@H]2N(C)C1` [terguride] (10 µM): -0.00522 and 110% (inactive).
For `NC(=O)C[S+]([O-])C(c1ccccc1)c1ccccc1` (configuration not stated) (10 µM) the same measures were 0.113 and 106% (inactive).
The matching figures for `CC[N+](CC)(CC)CCOc1cccc(OCC[N+](CC)(CC)CC)c1OCC[N+](CC)(CC)CC` [gallamine-triethiodide] (10 µM): -0.128 and 112% (inactive).
`Cc1nc(C)c(C)nc1C` [chuanxiongzine] (10 µM) came in with a morphology score in assay [1] of -0.146. The SARS-CoV-2 infection rate in assay [2] is 118% (inactive).
For `CCCCN(CC)c1nc(C)nc2c1c(C)c(C)n2-c1c(C)cc(C)cc1C` [antalarmin] (10 µM) the same measures were 0.193 and 93% (inactive).
The matching figures for `CC(C)C[C@@H](C=O)NC(=O)[C@H](CC(C)C)NC(=O)[C@H](CC(C)C)NC(=O)OCc1ccccc1` (10 µM): 0.514 and 66% (inactive).
The matching figures for `CCC(=O)NCC[C@@H]1CCc2ccc3c(c21)CCO3` [ramelteon] (10 µM): 0.00565 and 114% (inactive).
As for `CCOC(=O)c1ccc(-c2ccc(OC(=O)N(C)Cc3cccc(-c4ccncc4)c3)cc2)cc1` (10 µM), the morphology score in assay [1] came out at 0.0201. The SARS-CoV-2 infection rate in assay [2] was 104% (inactive).
For `C=CCN1CC[C@]23CCCC[C@H]2[C@H]1Cc1ccc(O)cc13` [levallorphan] (10 µM) the same measures were -0.0532 and 114% (inactive).
For `Nc1ccc([As](=O)(O)O)cc1` [arsanilic-acid] (10 µM) the same measures were -0.00345 and 103% (inactive).
As to `CC(=O)N(O)[C@@H]1c2cc(C#N)ccc2OC(C)(C)[C@H]1O` (10 µM), the morphology score in assay [1] stood at 0.477. Also, the SARS-CoV-2 infection rate in assay [2] is 59% (active).
The matching figures for `OC[C@H]1O[C@@H](n2cnc3c(NC4CCCC4)nc(Cl)nc32)[C@H](O)[C@@H]1O` [2-chloro-N6-cyclopentyladenosine] (10 µM): 0.106 and 95% (inactive).
For `c1ccc2c(c1)OC[C@H](CNCCCOc1ccc3c(c1)OCO3)O2` [osemozotan] (10 µM) the same measures were 0.0986 and 106% (inactive).
For `Nc1n[nH]c2nnc(-c3c(-c4ccccc4)nn4ccccc34)cc12` (10 µM), the morphology score in assay [1] worked out at 0.264. The SARS-CoV-2 infection rate in assay [2] is 103% (inactive).
For `CC(C)c1nnc(-c2ccc(-c3ccccc3)nc2)n1-c1cccc2nonc12` (10 µM) the same measures were -0.103 and 103% (inactive).
